From PubChem BioAssay
KDM5B inhibitor: inhibitors of human KDM5B histone demethylase. actives 2.6% (n = 220,000). Q9UGL1. KDM5B demethylase, FDH-coupled NADH fluorescence (FDH is formaldehyde dehydrogenase). Potency, µM (doses to about 57.7 µM), most hits filed as inhibitors; active = well fitted inhibition curve with a large enough effect; also: 0% is about no effect; nearly all actives have a fitted effect of over 70% in size
Target sequence (Q9UGL1 whole entry, looked up): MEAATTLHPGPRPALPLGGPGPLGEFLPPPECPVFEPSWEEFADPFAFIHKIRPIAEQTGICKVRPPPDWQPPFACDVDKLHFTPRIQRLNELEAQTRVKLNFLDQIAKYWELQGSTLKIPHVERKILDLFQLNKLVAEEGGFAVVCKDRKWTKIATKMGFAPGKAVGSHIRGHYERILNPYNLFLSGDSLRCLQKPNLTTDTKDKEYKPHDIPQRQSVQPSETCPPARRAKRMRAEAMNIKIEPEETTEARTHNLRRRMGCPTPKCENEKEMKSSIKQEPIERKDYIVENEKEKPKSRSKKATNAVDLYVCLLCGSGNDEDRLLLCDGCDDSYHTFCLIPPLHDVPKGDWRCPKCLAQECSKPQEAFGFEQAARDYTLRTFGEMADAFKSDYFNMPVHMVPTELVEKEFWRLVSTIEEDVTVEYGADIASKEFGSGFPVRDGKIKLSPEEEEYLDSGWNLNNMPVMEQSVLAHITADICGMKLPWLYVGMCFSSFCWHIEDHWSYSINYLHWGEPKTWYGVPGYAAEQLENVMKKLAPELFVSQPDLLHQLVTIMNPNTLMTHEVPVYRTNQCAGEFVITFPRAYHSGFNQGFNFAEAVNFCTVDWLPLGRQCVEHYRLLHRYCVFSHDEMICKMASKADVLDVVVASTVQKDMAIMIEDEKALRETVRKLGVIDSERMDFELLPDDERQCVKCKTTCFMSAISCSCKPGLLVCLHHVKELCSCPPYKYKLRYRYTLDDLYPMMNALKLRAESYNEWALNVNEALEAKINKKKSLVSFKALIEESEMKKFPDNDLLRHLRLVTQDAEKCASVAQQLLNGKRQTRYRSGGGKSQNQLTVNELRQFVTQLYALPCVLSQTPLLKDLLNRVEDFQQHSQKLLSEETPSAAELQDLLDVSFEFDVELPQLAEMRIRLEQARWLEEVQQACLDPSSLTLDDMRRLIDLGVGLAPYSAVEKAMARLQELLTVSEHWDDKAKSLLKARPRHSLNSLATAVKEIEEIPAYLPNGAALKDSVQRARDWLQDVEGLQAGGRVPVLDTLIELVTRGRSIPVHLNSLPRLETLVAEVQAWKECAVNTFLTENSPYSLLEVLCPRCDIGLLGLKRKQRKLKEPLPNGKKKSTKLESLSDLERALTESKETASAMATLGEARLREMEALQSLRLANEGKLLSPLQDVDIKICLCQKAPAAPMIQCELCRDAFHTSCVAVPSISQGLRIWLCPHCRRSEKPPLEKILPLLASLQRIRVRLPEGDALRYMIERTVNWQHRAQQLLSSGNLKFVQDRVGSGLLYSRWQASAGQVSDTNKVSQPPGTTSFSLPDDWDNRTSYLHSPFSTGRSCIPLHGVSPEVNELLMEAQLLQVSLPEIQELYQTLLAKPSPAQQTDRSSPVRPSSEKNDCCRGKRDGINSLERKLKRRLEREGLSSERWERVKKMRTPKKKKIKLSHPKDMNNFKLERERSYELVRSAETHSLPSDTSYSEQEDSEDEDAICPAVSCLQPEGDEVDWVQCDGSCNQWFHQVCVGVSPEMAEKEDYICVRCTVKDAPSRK
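Coupled FDH/NAD⁺ fluorescence readout. KDM5BΔAP 200 nM final; compound titration, 10 min RT preincubation; substrate mix 12.5 µM H3K4me3, 25 µM 2-OG, 50 µM Fe(II), 100 µM ascorbate, 0.25 mM NAD⁺, 0.25 U/mL FDH; ΔRFU over 30 min.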
Active calls of the source: *; i = inactive. The sample as a whole holds a higher share of hits than the screen did. Potency is read from the fitted curve at half-maximal effect.

SMILES	KDM5B inhibitor
CC1(CNCc2ccccc2)COc2ccc(C(=O)NCc3cccs3)cc2N1 (stereo not given)	32µM*
Cc1cc(C)c(C(=O)c2ccc(C(=O)N3CCCCC3)cc2)c(C)c1	i
CCCC1c2nccn2CCCN1C(=O)Cc1c(C)noc1C (stereo not given)	i
COc1ccc(C2=NN(C(C)=O)C(c3ccc4nccnc4c3)C2)cc1OC (stereo not given)	i
COC(=O)c1cccc(NC(=O)CSc2ncnc3c(-c4ccc(OC)cc4)c[nH]c23)c1	i
COc1ccc(S(=O)(=O)N2C[C@@H]3C[C@H](C2)c2ccc(NC(=O)c4ccncc4)c(=O)n2C3)cc1	i
COC[C@@H]1CN(c2cnccn2)C[C@H]1C(=O)NCCCn1cccn1	20µM*
CC(=O)c1ccc(NC(=O)Cn2ccn3nc4c(c3c2=O)CCCC4)cc1	i
COc1ccc([C@H]2CN(C(=O)C3(c4ccc(F)cc4)CC3)C[C@@H]2N)cc1	i
CCCc1nnc2sc(COc3ccc(Br)cc3)nn12	i
CCN(C(=O)C(=O)c1c(C)[nH]c2ccccc12)c1cccc(Cl)c1	i
CCCc1noc(-c2ccn3c(CNC(=O)c4c(F)cccc4F)nnc3c2)n1	28µM*
COCc1ccc(C(=O)OCc2cc3ccccc3o2)cc1	i
CN(Cc1cccnc1)C(=O)CCC[C@@H]1[C@H]2CCCN3CCC[C@@H](CN1Cc1cccnc1)[C@@H]23	22µM*
COc1ccc(Cc2nnc(NC(=O)C3CC(=O)N(c4ccc(C)c(Cl)c4)C3)s2)cc1OC (stereo not given)	i
COCCNC(=O)c1cc(Br)cn2ccnc12	40µM*
CC(O)CNS(=O)(=O)c1ccc(Oc2ccc(S(=O)(=O)NCC(C)O)cc2)cc1 (stereo not given)	i
Clc1ccc2nc(-c3ccc(Br)cc3)cn2c1	i
CC(O)CNc1nc2c(c(=O)n(C)c(=O)n2C)n1Cc1ccc(F)cc1 (stereo not given)	i
O=C(NCc1ccccc1CN1CCOCC1)c1nn(-c2ccc(F)cc2)c2c1CCC2	i
Cc1ccn2c(NC3CCCC3)c(-c3ccncc3)nc2c1	i
COc1ccccc1CNC[C@H]1O[C@@H]2C[C@@H](CC(=O)N3CCOCC3)O[C@@H]2[C@@H]1O	i
O=C1CCN(C(=O)[C@@H]2CCCN2Cc2cccc(OC(F)(F)F)c2)CCCCCCN1	i
O=C(N1CCC(Cc2nc(C3CC3)n[nH]2)CC1)C1(c2ccccc2)CC1	18µM*
COc1ccc(CCc2nc3nccc(-c4ccc(OC)cc4F)n3n2)cc1	22µM*
SMILES	KDM5B inhibitor
Cc1cc(C)c2oc(=O)cc(CN3CCN(c4ccccc4)CC3)c2c1	i
Cc1ccccc1CC(=O)N1CCC[C@H]1c1nc(-c2ccccc2)no1	i
Cc1nc2c(s1)C[C@@H]1[C@](C)(CO)[C@H](O)CC[C@@]1(C)[C@@H]2CC(=O)Nc1ccccc1	i
CC(C)NC(=O)N[C@H]1CCN2C(=O)c3cc(-c4ccc5c(c4)OCO5)ccc3NC(=O)[C@@H]2C1	32µM*
Cc1cc(C)cc(C(=O)N2CCCC3(C2)NC(=O)N(Cc2ccccc2)C3=O)c1 (stereo not given)	i
COCCN(CC1CCN(Cc2ccccc2OC)CC1)C(=O)c1n[nH]c2c1CCC2	i
CC(C)(C)OC(=O)N1CC(Nc2ccccc2O)C1	100µM*
CC(C)c1ccccc1NC(=O)COc1ncnc2ccc(Br)cc12	i
O=C1[C@H]2CN(Cc3cccc(F)c3)C[C@H]2C(=O)N1Cc1ccc2c(c1)OCO2	i
Fc1cc(Cl)ccc1C1c2nc[nH]c2CCN1Cc1ccccn1 (stereo not given)	i
CC(C)CCNC(=S)Nc1ccc(SC(F)F)cc1	i
Cc1ccc(CN[C@@H]2CO[C@H](CNC(=O)Nc3ccccc3)[C@H]2O)cc1	i
O=C(C1CCCCC1)N1CCCC2(COc3ccccc3[S+](=O)([O-])N2)C1 (stereo not given)	i
Cc1nc2nc(CC(=O)Nc3ccccc3F)nn2c(C)c1Cc1ccc(Cl)cc1	i
COc1ccc(-c2cc(N3CCC(NC(=O)CCc4cccc(OC)c4)CC3)n[nH]2)cc1	i
O=C(NCCCCc1ccccc1)c1ccncc1	i
NCCCN1C(=O)CC[C@H]2CN(C(=O)c3coc4ccccc34)CC[C@H]21	i
Nc1n[nH]c(CNc2cc(-c3ccc(F)cc3)nc3ccnn23)n1	28µM*
Clc1ccc(-c2nnc([C@H]3CCN(Cc4ccco4)C3)o2)cc1	i
O=C(OCc1cccc2cccnc12)c1cc2ccccc2[nH]1	i
Cc1noc(C)c1-c1cc2c(c(-c3ccc(F)c(Cl)c3)c1)C(=O)N(C)C2	i
COc1ccc2c(ccn2CCC(=O)NCc2ccccc2OC)c1	i
CCOc1ccccc1C(=O)N[C@H](C(=O)O)C(C)C	i
Cc1nc2ccc(C(=O)NC(C(=O)O)c3c(C)n[nH]c3C)cc2[nH]1 (stereo not given)	i
CCn1c(CO)nnc1C1CC(NC(=O)NCCc2ccccc2F)C1 (stereo not given)	i
SMILES	KDM5B inhibitor
CC(C)CNC(=O)CC1Sc2ncccc2N(CC(C)C)C1=O (stereo not given)	i
O=C1Nc2ccc(-c3ccc4c(c3)OCO4)cc2C(=O)N2C[C@@H](NS(=O)(=O)c3ccc(F)cc3)C[C@@H]12	32µM*
CN1CCC(N2CC[C@@H]3C(=O)NCCCCCCN(Cc4ccncc4)[C@@H]3C2)CC1	i
Cc1cc(Cl)ccc1-c1cccc(CN)c1	i
O=C(CCN1C(=O)c2ccccc2S1(=O)=O)Nc1cccc(C(=O)O)c1	i
CCC1(c2ccc(NC(=O)c3cc(OC)c(OC)c(OC)c3)cc2)CCC(=O)NC1=O (stereo not given)	i
CCOC(C)C(=O)NN (stereo not given)	i
CN1[C@@H](CCC(=O)NCc2ccccc2)CNC(=O)[C@@H]2[C@H]1CCN2Cc1cccs1	i
Cn1c2c(c3cc(F)ccc31)CN(C(=O)Nc1ccc(F)c(Cl)c1)CC2	32µM*
CCCCCCCc1c(C(=O)O)c2ccccc2c2ccccc12	i
CCOc1ccc(NC(=O)c2nc(-c3ccccc3)n(-c3ccc(F)cc3)n2)cc1	i
CCC(NC(=O)c1cncc(Br)c1)c1ccccc1 (stereo not given)	i
Cc1ccc(-c2ccc3nnc(CNC(=O)c4c(F)cccc4F)n3n2)cc1	25µM*
CCOC(=O)c1c(C)sc2c1OC(N)=C(C#N)C21C(=O)N(Cc2ccccc2F)c2ccccc21 (stereo not given)	i
O=C(O)c1cc(-c2ccncc2)cc(S(=O)(=O)N2CCCCCC2)c1	i
O=C(NC1CCOCC1)c1ccc2c(c1)OCCN(c1ccccc1)C2	i
CN(Cc1ccccc1)Cc1cc(C[C@@H]2CC[C@H](O)[C@@H](CNC3CCOCC3)O2)no1	i
COCCC1(NC(=O)c2ccccc2)CCN(Cc2ccc3[nH]ccc3c2)CC1	i
COc1ccc(-c2nc(-c3c(C)noc3C)cc3cc(CN(C)C)oc23)cn1	32µM*
CCCCOC(=O)c1nc2ccccc2nc1Nc1cccc(OC)c1	i
COc1ccccc1-c1c(C)oc2cc(OCC=C(C)C)ccc2c1=O	i
Fc1ccc(-c2noc([C@@H]3CCCN3Cc3ccc(Cl)cc3)n2)nc1	i
